Experimental data reported in PubChem BioAssay AID1347145 (National Center for Advancing Translational Sciences (NCATS), 2019).
Inconclusive results are not listed. Activity calls are given as the source filed them. Calls come from the whole dose curve; as a rule, active = well fitted inhibition curve with a large enough effect; inconclusive = small, poorly fitted or top-dose-only effect; inactive = no such curve, though single readings can be large or run the other way.

The molecules below were run against N-terminal Xaa-Pro-Lys N-methyltransferase 1 (Homo sapiens) (UniProt Q9BV86) (assay: qHTS Assay for Inhibitors of N-terminal methyltransferase 1 (NTMT1): MTaseGlo Assay Confirmatory Screen, Round 1). Settings: Recombinant NTMT1, MTase-Glo SAH luminescence; series mostly up to 57.1 µM.
Outline: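 Luminescence from MTase-Glo conversion of SAH to ATP measured activity after a 30 min RT reaction with 1 µM SPKRIA substrate, 100 µM SAM and 125 nM enzyme. Normalization used no-enzyme and DMSO controls, followed by Hill fitting.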

N-terminal Xaa-Pro-Lys N-methyltransferase 1 (Homo sapiens), sequence (Q9BV86 whole entry, looked up): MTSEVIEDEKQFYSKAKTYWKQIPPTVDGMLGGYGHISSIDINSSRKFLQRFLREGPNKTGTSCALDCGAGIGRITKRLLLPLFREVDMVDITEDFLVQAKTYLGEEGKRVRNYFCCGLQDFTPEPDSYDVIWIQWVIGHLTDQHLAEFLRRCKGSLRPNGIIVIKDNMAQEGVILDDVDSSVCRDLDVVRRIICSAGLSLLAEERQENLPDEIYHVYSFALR

Potency, inactive:
NCCNC(=O)Cc1ccc(NC(=O)Cc2ccc(Nc3ncnc4c3ncn4[C@@H]3O[C@H](CO)[C@@H](O)[C@H]3O)cc2)cc1, OCC1OC(n2cnc3c(NCc4ccco4)ncnc32)C(O)C1O (configuration not stated), C[C@H](Cc1ccccc1)Nc1ncnc2c1ncn2[C@@H]1O[C@H](CO)C(O)[C@H]1O (some centres not stated), COc1cc2c(NC3CCN(C)CC3)nc(N3CCN(C)CC3)nc2cc1OCCOCCN(C)C, Nc1ncnc2c1ncn2[C@@H]1O[C@H](COP(=O)(O)OP(=O)(O)CP(=O)(O)O)[C@@H](O)[C@H]1O, COc1cc2nc(N3CCOCC3)nc(NC3CCN(Cc4ccccc4)CC3)c2cc1OC, C[S+](CCC(N)C(=O)O)CC1O[C@@H](n2cnc3c(N)ncnc32)C(O)C1O (some centres not stated), CCCCC#Cc1nc(NC)c2ncn([C@@H]3O[C@H](CO)[C@@H](O)C3O)c2n1 (some centres not stated), C/C(=C\CNc1ncnc2c1ncn2[C@@H]1O[C@H](CO)[C@@H](O)[C@H]1O)CO, Nc1ncnc2c1ncn2C1OC(COP(=O)(O)O)C(O)C1O (configuration not stated), C/C(=C\CNc1ncnc2c1ncn2[C@@H]1O[C@@H](CO)[C@@H](O)[C@H]1O)CO, Nc1ncnc2c1ncn2[C@H]1O[C@@H](CSCC[C@@H](N)C(=O)O)[C@H](O)[C@@H]1O, OC[C@H]1O[C@@H](n2cnc3c(NC4CCCCC4)ncnc32)[C@H](O)[C@@H]1O, C=CCNc1nc(NC2CCN(C)CC2)c2cc(OC)c(OC)cc2n1, OCCNc1ncnc2c1ncn2[C@@H]1O[C@@H](CO)[C@H](O)[C@@H]1O, COc1cc2nc(N3CCN(C)CC3)nc(NCCN(C)C)c2cc1OC, CCN(c1cc(C#CCN2CCOCC2)cc(C(=O)NCc2c(C)cc(C)[nH]c2=O)c1C)C1CCC(N(C)CCOC)CC1 (configuration not stated), Cn1cnc2c(ncn2[C@@H]2O[C@H](CO)[C@@H](O)[C@H]2O)c1=N, CSc1nc(N)c2ncn([C@@H]3O[C@H](COP(=O)(O)OP(=O)(O)OP(=O)(O)O)[C@@H](O)[C@H]3O)c2n1, CSCC1OC(n2cnc3c(N)ncnc32)C(O)C1O (configuration not stated), CNC(=O)[C@H]1O[C@@H](n2cnc3c(N)ncnc32)[C@H](O)[C@@H]1O, Nc1ncnc2c1ncn2[C@@H]1O[C@H](CO)[C@@H](O)[C@H]1O, OCC1OC(n2cnc3c(=S)nc[nH]c32)C(O)C1O (configuration not stated), COc1cc2c(NC3CCN(C(C)C)CC3)nc(N3CCC(F)(F)CC3)nc2cc1OCCCN1CCCC1, COc1cc2nc(N3CCN(C)CC3)nc(NCCC3CC3)c2cc1OC, COc1cc2nc(NC3CCN(C)CC3)nc(N3CCCN(C)CC3)c2cc1OC, CNC(=O)c1cnn(-c2nc(N)c3ncn([C@@H]4O[C@H](CO)[C@@H](O)[C@H]4O)c3n2)c1, OC[C@H]1O[C@H](n2cnc3c(N[C@H]4CCC[C@@H]4O)ncnc32)[C@H](O)[C@@H]1O, Nc1ncnc2c1nc(Br)n2C1CC(O)C(CO)O1 (configuration not stated), Nc1ncnc2c1ncn2[C@@H]1O[C@H](COP(=O)(O)OP(=O)(O)OC[C@H]2OC(O)[C@H](O)[C@@H]2O)[C@@H](O)[C@H]1O (some centres not stated), COc1cc2c(NC3CCN(C)CC3)nc(N3CCCN(C)CC3)nc2cc1OCCN(C)CCN(C)C, CCC(CC)n1ccc2c(C(=O)NCc3c(C)cc(C)[nH]c3=O)cc(C#N)cc21, C[S+](CC[C@H](N)C(=O)O)C[C@H]1O[C@@H](n2cnc3c(N)ncnc32)[C@H](O)[C@@H]1O (some centres not stated), Nc1ncnc2c1ncn2[C@@H]1O[C@H](COP(=O)(O)O)[C@@H](O)[C@@H]1O, Nc1ncnc2c1ncn2[C@@H]1O[C@H](C(=O)N2CCN(CC(=O)Nc3cccc4c3CNC4=O)CC2)[C@@H](O)[C@H]1O, Nc1nc2c(ncn2[C@@H]2O[C@H](CO)[C@@H](O)[C@H]2O)c(=O)[nH]1, COc1cc2nc(N3CCOCC3)nc(NC3CC3)c2cc1OC
